In ChEMBL document CHEMBL2218924, “A broad activity screen in support of a chemogenomic map for kinase signalling research and drug discovery” (Biochem J, 2013) one finds residual activity data, which are given here for 17 compounds.

SMILES strings stand for the structures.

Test [1] addresses Ribosomal protein S6 kinase alpha-3 (Homo sapiens) (UniProt P51812). The conditions noted are these: at 1 µM.
Test [2] shares this target. To be noted: at 10 µM.
The target in test [3] is Ribosomal protein S6 kinase alpha-6 (Homo sapiens) (UniProt Q9UK32). The conditions noted are these: at 1 µM.
Sequence of Ribosomal protein S6 kinase alpha-6 (Homo sapiens) (Q9UK32 whole entry): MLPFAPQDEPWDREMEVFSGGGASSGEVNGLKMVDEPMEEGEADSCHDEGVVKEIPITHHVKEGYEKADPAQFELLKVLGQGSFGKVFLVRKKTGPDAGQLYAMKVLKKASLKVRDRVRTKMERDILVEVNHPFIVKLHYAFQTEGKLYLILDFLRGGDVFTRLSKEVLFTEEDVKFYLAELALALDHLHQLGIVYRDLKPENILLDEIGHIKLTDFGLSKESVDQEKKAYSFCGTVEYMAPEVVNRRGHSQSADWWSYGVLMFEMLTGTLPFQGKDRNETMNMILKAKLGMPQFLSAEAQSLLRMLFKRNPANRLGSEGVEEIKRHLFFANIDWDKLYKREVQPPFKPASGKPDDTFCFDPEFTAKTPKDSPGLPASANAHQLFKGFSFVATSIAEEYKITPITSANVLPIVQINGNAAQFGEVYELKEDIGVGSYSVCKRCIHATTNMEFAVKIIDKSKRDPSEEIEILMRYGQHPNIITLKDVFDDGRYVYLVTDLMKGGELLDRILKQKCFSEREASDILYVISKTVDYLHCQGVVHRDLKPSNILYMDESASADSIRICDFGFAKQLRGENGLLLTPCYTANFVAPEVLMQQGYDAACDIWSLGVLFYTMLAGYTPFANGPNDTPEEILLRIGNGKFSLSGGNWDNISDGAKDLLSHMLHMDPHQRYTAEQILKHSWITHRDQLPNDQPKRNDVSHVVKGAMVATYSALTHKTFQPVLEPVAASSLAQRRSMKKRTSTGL
Test [4] shares this target. The conditions noted are these: at 10 µM.
Test [5] deals with T1, Tyrosine-protein kinase receptor TYRO3 (Homo sapiens) (UniProt Q06418).
T1 sequence (whole entry): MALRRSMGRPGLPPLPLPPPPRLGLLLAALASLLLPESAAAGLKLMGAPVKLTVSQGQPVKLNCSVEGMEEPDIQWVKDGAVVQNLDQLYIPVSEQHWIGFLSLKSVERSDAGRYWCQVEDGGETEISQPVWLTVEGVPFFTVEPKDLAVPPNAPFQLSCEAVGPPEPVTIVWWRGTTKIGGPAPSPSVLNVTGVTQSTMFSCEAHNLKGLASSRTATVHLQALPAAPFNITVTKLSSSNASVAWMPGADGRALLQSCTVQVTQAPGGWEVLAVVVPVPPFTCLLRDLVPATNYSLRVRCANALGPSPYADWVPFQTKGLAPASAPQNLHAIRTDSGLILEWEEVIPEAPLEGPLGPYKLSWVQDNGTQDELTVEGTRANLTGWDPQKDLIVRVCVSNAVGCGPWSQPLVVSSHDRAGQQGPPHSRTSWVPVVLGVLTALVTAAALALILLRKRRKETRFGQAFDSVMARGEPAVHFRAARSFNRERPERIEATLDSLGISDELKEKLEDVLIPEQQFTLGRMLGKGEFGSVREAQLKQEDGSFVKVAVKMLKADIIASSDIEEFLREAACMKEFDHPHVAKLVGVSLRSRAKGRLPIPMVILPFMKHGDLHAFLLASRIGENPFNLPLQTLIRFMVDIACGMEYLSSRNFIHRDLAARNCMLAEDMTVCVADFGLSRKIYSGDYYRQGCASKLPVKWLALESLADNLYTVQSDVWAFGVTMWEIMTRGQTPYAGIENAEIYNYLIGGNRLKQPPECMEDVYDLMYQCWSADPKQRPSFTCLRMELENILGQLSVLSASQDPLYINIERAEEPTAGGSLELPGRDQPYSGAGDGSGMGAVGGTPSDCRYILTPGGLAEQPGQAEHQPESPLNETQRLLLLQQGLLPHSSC
The conditions noted are these: at 1 µM.

Test [6] deals with T1, Tyrosine-protein kinase receptor TYRO3 (Homo sapiens). To be noted: at 10 µM.
Test [7] concerns the target Ribosomal protein S6 kinase alpha-1 (Homo sapiens) (UniProt Q15418). To be noted: at 1 µM.
For test [8] the target is unchanged. To be noted: at 10 µM.
In test [9] the target is Ribosomal protein S6 kinase alpha-2 (Homo sapiens) (UniProt Q15349). The conditions noted are these: at 1 µM.
Sequence of Ribosomal protein S6 kinase alpha-2 (Homo sapiens) (Q15349 whole entry): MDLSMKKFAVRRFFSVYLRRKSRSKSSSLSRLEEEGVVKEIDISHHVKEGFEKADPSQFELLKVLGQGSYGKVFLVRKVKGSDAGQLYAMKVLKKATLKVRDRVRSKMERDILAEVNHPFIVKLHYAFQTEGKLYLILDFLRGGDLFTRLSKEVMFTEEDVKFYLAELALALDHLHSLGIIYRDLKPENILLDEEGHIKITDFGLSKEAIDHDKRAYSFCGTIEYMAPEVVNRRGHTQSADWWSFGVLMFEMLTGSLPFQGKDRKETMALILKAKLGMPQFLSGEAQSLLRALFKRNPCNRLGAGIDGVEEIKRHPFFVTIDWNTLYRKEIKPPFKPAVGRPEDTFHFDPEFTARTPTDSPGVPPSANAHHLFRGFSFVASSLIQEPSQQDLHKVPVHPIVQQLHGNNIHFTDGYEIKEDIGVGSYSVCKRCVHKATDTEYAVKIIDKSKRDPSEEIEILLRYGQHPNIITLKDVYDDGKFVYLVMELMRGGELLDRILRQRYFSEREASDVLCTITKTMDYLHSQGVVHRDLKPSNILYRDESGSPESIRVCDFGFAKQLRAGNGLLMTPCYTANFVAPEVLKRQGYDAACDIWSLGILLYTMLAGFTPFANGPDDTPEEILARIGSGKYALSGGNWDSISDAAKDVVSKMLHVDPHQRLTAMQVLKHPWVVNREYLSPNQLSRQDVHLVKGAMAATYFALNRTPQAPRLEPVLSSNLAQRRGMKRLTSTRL
Test [10] shares this target. To be noted: at 10 µM.

Sequence of Ribosomal protein S6 kinase alpha-1 (Homo sapiens) (Q15418 whole entry): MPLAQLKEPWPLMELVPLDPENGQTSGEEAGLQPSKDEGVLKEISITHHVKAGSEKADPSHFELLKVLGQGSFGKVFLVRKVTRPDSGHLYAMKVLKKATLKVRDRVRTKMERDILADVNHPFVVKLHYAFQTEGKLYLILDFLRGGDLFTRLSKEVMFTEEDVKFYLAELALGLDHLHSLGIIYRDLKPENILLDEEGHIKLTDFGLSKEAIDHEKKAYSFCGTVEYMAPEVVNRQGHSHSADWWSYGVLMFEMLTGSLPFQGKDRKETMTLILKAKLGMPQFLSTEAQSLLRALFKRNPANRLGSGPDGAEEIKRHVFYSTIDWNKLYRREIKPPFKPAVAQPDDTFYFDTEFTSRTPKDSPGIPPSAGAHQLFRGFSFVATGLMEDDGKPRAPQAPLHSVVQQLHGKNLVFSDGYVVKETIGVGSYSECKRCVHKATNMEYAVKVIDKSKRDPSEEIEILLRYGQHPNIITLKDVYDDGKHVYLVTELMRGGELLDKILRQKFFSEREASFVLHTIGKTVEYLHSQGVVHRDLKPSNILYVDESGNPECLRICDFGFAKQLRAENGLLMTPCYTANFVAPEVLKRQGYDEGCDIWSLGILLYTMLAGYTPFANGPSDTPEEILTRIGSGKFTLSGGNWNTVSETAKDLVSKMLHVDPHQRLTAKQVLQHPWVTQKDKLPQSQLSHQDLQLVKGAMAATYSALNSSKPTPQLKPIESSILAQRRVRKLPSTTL
Sequence of Ribosomal protein S6 kinase alpha-3 (Homo sapiens) (P51812 whole entry): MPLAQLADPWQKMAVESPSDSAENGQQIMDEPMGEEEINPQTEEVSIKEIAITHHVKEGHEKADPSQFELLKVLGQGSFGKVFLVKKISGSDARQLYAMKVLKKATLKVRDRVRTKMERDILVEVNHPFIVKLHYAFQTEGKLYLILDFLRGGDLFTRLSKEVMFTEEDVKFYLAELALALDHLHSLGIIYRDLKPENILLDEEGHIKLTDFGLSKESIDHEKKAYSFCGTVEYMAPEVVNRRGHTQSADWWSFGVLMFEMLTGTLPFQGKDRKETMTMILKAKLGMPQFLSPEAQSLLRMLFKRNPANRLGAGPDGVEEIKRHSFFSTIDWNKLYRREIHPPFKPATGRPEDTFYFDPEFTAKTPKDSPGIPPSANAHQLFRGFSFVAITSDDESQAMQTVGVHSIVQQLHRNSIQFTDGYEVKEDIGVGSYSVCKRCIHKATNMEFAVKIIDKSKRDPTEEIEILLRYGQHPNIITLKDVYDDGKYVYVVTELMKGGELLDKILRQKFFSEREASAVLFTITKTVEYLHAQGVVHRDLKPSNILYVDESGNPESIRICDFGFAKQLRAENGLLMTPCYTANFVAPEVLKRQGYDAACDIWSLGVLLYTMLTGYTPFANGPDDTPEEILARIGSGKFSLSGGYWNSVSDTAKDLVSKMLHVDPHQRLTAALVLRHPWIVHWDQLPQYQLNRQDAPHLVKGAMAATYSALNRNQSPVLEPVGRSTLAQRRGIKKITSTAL

Broadly, the residual activity is the signal under treatment as a percentage of the control signal. `N/C(=N\[N+](=O)[O-])N/N=C\c1ccc(-c2cccc([N+](=O)[O-])c2)o1`: the residual activity in test [1] stood at 43%; in [2], 52%; in test [3], 93%; in test [4], 96%.
In the case of `O=C1Nc2ccc3ncsc3c2/C1=C/c1c[nH]cn1`, the residual activity is 56% in test [5]; 45% in test [6]; 28% in test [7]; 4% in test [8]; 18% in test [1]; 1% in test [2]. Moreover, the residual activity in [9] was 5%; in test [10], -1%; in test [3], 14%; in test [4], 2%.
Regarding `O=[N+]([O-])/C=C/c1ccc2c(c1)OCO2`, the residual activity in [5] worked out at 100%; in [6], 111%; in test [7] it was 137%; in [8], 106%; in test [1] it was 118%; in test [2], 100%. In addition, the residual activity in [9] was 105%; in test [10], 94%; in test [3], 128%; in test [4] it was 94%.
Turning to `COc1cc2ncnc(Nc3ccc(OCc4ccccc4)cc3)c2cc1OC`, the residual activity in test [5] was 41%; in test [6], 60%; in test [7], 106%; in test [8], 83%; in test [1], 52%; in [2], 46%. Also, the residual activity in [9] amounted to 110%; in test [10] it was 72%; in test [3], 106%; in test [4], 133%.
Consider `COc1ccc2c(c1)/C(=C/c1cnc[nH]1)C(=O)N2`, for which the residual activity in [5] was 97%; in test [6], 73%; in test [7], 60%; in test [8] it was 17%; in [9] it was 30%; in test [10], 4%. For the same compound, the residual activity in [3] was 53%; in test [4], 12%.
As to `COc1cc(OC)c(/C=C2\C(=O)Nc3ccccc32)c(OC)c1`, the residual activity amounted to 102% in [7]; 101% in [8]; 63% in test [1]; 57% in test [2]; 96% in test [9]; 97% in test [10]. In addition, the residual activity was 103% in [3] and 95% in [4].
As to `O=c1[nH]c2ccccc2n1C1CCN(Cc2ccc(-c3nc4cc5[nH]cnc5cc4nc3-c3ccccc3)cc2)CC1`, the residual activity in [5] is 91%; in test [6], 91%; in test [7], 117%; in [8], 84%; in test [1], 68%; in [2], 35%. Further, the residual activity worked out at 108% in test [9], 93% in test [10], 106% in [3] and 109% in [4].
As to `CCn1cnc2c(Nc3cccc(Cl)c3)nc(N[C@@H]3CCCC[C@@H]3N)nc21`, the residual activity in test [5] is 93%; in test [6], 50%; in [7], 67%; in test [8], 16%; in [1] it was 28%; in test [2] it was 4%. The residual activity in test [9] is 30%; in test [10], 5%; in test [3], 24%; in test [4], 7%.
Take `O=C1NC(=O)c2c1c1c3ccccc3n3c1c1c2c2ccccc2n1C1CCC3O1`: the residual activity came out at 13% in test [7]; 7% in test [8]; 11% in [1]; 3% in test [2]; 8% in [9]; 8% in test [10]. Moreover, the residual activity in [3] stood at 9%; in test [4], 17%.
Consider `CC(C)(C)c1cc(C=C(C#N)C#N)cc(Br)c1O`, for which the residual activity in test [5] is 112%; in test [6], 104%; in test [7] it was 111%; in test [1] it was 100%; in test [2] it was 78%; in test [9], 106%. The figures for the residual activity in [10], in [3] and in [4] were 82%, 98% and 106%, respectively.
For the compound `CC(C)[C@H](CO)Nc1nc(Nc2cccc(Cl)c2)c2ncn(C(C)C)c2n1`, the residual activity in test [5] was 85%; in test [6] it was 78%; in test [7], 77%; in test [8] it was 19%; in [1], 62%; in test [2], 15%. In addition, the residual activity in test [9] turned out to be 75%; in [10], 21%; in test [3], 40%; in test [4] it was 24%.
Regarding `COc1ccc2c(c[n+](C)c3c4cc5c(cc4ccc23)OCO5)c1OC`, the residual activity in test [5] was determined as 89%; in test [6] it was 79%; in test [8] it was 92%; in test [2], 91%; in [10], 93%.
On to `COC(=O)[C@@]1(O)C[C@H]2O[C@]1(C)n1c3ccccc3c3c4c(c5c6ccccc6n2c5c31)C(=O)NC4`, for which the residual activity in test [5] was 6%; in test [6] it was 2%; in [7], 1%; in test [8], 2%; in test [1], 1%; in test [2], 1%. Moreover, the residual activity was 0% in test [9], 1% in test [10], -2% in [3] and 3% in test [4].
Turning to `c1cc(-c2cnn3cc(-c4ccc(OCCN5CCCCC5)cc4)cnc23)ccn1`, the residual activity was 104% in test [5]; 67% in test [6]; 74% in [8]; 46% in [1]; 28% in [2]; 50% in test [10]. Besides, the figures for the residual activity in test [3] and in test [4] were 68% and 63%, respectively.
With `O=C1c2ccccc2-c2nc3nnnn3nc21`, the residual activity worked out at 106% in test [5]; 114% in test [6]; 109% in test [7]; 103% in test [8]; 67% in test [1]; 53% in test [2]. Besides, the residual activity in test [9] was determined as 120%; in [10] it was 106%.
As for `CCc1nc(-c2ccc(OC)cc2)[nH]c1-c1ccncc1`, the residual activity is 107% in test [5]; 108% in [6]; 105% in test [7]; 104% in test [8]; 52% in test [1]; 55% in test [2].
In the case of `C[S+]([O-])c1ccc(-c2nc(-c3ccc(F)cc3)c(-c3ccncc3)[nH]2)cc1` (configuration not stated), the residual activity came out at 107% in test [5]; 80% in test [8]; 108% in test [1]; 97% in test [2]; 107% in [9]; 96% in test [10]. Besides, the residual activity is 114% in test [3] and 113% in [4].
